# Screening results: PubChem BioAssay, The Scripps Research Institute Molecular Screening Center
# PPARg SRC2 recr: agonists of SRC-2 recruitment by human PPARgamma; P37231; PPARgamma LBD-SRC-2 recruitment, biochemical; activation, % at 8 µM; 200,000 compounds, 0.34% hits;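 note: 0% = vehicle and 100% = reference agonist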
# Target sequence (P37231 whole entry, looked up, the tested form may be a part): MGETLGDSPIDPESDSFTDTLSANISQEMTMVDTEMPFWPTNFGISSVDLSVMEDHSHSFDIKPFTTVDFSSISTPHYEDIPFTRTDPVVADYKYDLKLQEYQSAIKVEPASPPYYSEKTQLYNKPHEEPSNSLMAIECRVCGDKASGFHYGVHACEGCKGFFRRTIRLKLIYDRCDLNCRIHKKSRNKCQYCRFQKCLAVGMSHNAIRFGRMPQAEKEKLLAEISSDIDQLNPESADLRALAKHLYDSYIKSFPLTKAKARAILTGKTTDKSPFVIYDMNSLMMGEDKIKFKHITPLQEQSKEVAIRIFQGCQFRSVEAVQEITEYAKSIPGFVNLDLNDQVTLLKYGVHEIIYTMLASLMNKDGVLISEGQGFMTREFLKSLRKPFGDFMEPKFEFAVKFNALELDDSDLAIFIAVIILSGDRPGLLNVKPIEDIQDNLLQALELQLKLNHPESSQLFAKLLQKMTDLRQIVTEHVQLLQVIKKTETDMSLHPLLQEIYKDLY
# PPARg SRC1 recr: PPARgamma-driven SRC-1 recruitment agonism. PPARgamma-SRC-1 coactivator recruitment biochemical assay. activation, % at 8 µM. 200,000 compounds, 0.41% hits. P37231. AID 631; in the data active = activation above about 19%;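 note: 0% = DMSO and 100% = reference agonist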
# SRC3 TRFRET art: counter-screen for PPARgamma SRC-3 recruitment agonists: TR-FRET artefact | PPARgamma/SRC-3 format; stronger effect = higher value | TR-FRET ratio at 8 µM | 99,000 compounds, 0.39% hits; in the data active = TR-FRET ratio above about 2000
# PPARg SRC-3 ag: promotes SRC-3 coactivator recruitment by human PPARgamma | activation, % at 8 µM | 200,000 compounds, 0.26% hits | AID 731 | biochemical PPARgamma/SRC-3 coactivator recruitment assay; in the data active = activation above about 23%;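 note: 0% = DMSO and 100% = reference agonist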
# TR-FRET SRC-2 ct: flags TR-FRET format artefacts in PPARgamma SRC-2 recruitment agonist screen. TR-FRET ratio at 8 µM. TR-FRET artefact counter-screen; stronger effect = higher value. 200,000 compounds, 0.4% hits; in the data active = TR-FRET ratio above about 2000
# SRC1 TRFRET art: TR-FRET artefact, counter-screen to PPARgamma/SRC-1 agonist assay | TR-FRET detection artefact counter-screen, emission ratio; stronger effect = higher value | TR-FRET ratio at 8 µM | 99,000 compounds, 0.34% hits | AID 1051; in the data active = TR-FRET ratio above about 2300
# PPARg SRC2 ag: human PPARgamma SRC-2 recruitment agonism, confirmation; shares compounds with PPARg SRC-3 ag; biochemical SRC-2 recruitment by PPARgamma; activation, % at 8 µM; 790 compounds, 52% hits;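 note: 0% = vehicle alone and 100% = reference agonist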
# PPARg SRC1 ag: confirmation of agonists of SRC-1 recruitment by human PPARgamma. 790 compounds, 43% hits. PPARgamma–SRC-1 coactivator recruitment biochemical assay. AID 1300. shares compounds with PPARg SRC-3 ag. activation, % at 8 µM; in the data active = activation above about 20%;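 note: 0% = vehicle wells and 100% = reference agonist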
# PPARg SRC3 ag: confirmation of agonists of SRC-3 recruitment by human PPARgamma. shares compounds with PPARg SRC-3 ag. biochemical PPARgamma-SRC-3 coactivator recruitment, agonist mode. activation, % at 8 µM. 790 compounds, 29% hits; in the data active = activation above about 24%;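 note: 0% = vehicle wells and 100% = reference agonist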
# * hit, by the source's call; nt = no result given. Rows were chosen to be rich in hits. Some 0.9% of all compounds tested hit in one or more screens of this group. Cut-off read from the data, not from the text of the source, unless noted: active = activation above about 22%; inactive = the rest.
SMILES,PPARg SRC2 recr,PPARg SRC1 recr,SRC3 TRFRET art,PPARg SRC-3 ag,TR-FRET SRC-2 ct,SRC1 TRFRET art,PPARg SRC2 ag,PPARg SRC1 ag,PPARg SRC3 ag
S=C(c1ccc(-c2ccc(Cl)cc2)o1)N1CCCCC1,-6,-2,nt,-1,1533,nt,nt,nt,nt
O=C(O)CSc1nc(-c2ccccc2)nc2c1oc1ccccc12,3,8,nt,12,1647,nt,nt,nt,nt
Cc1[nH]c(=S)c(C#N)c2c1CCCC2,-2,5,1735,9,1539,1916,nt,nt,nt
CC(C)N(C(=O)Cn1cc(SCC(=O)NCC2CCCO2)c2ccccc21)C(C)C (stereo not drawn),1,1,1645,2,1473,1859,nt,nt,nt
CCn1c(=O)cc(SCC(=O)NCC2CCCO2)c2ccccc21 (stereo not drawn),50*,31*,nt,66*,2825*,nt,35*,21*,23
COC(=O)c1cc(-c2ccc3c(c2)OCO3)nc2ccccc12,-2,-1,1427,-2,1616,1725,nt,nt,nt
COc1cccc(NC(=O)CN(C)C(C)C(=O)Nc2ccc(S(=O)(=O)N3CCCC3)cc2)c1 (stereo not drawn),5,-1,1736,4,1397,1631,nt,nt,nt
CC(C)c1nc2sc3c(=O)[nH]c(=S)[nH]c3c2c2c1CCC2,33*,24*,2640*,18,2507*,2489*,23*,15,14
Cc1nc2scc(-c3ccccc3)c2c(=O)n1N=C1C=CC(=O)C=C1,26*,39*,1556,35*,1437,1523,39*,38*,31*
Cc1cccc(C(=O)N[C@H](C(=O)Nc2nc3ccc(S(C)(=O)=O)cc3s2)C(C)C)c1,11,-4,1752,2,1715,2067,nt,nt,nt
c1ccc(-c2nnsc2-c2nc3ccccc3[nH]2)cc1,17,21*,1662,13,1693,2080,40*,34*,22
CC(C)=CCN1CCN(Cc2c(C)nn(C)c2Cl)CC1CCO (stereo not drawn),-2,8,1795,1,1562,1896,nt,nt,nt
CCOC(=O)c1c(-c2cccs2)csc1NC(=O)CCCC(=O)O,25*,13,nt,19,2153*,nt,25*,19,19
O=C(O)c1cc(-c2cccnc2)nc2ccc(Br)cc12,16,25*,2133*,13,1853,2326*,14,6,10
CNC(=S)N1N=C(c2ccc(Br)cc2)CC1c1ccc(Br)cc1 (stereo not drawn),28*,30*,nt,51*,3230*,nt,47*,37*,28*
Cc1sc(NC(=O)CSC2=NCCS2)nc1-c1ccccc1,3,-1,nt,7,1486,nt,nt,nt,nt
COC(=O)c1cc(Cl)c(NC(=O)c2cc3ccccc3o2)cc1OC,50*,97*,nt,105*,3198*,nt,59*,53*,40*
CS(=O)(=O)Nc1ccccc1C(=O)NCc1ccco1,20,1,nt,26*,1638,nt,7,4,5
Cc1cc(-c2cccc(Br)c2)c(C#N)c(N)n1,25*,22*,2035,13,1927,2711*,6,8,5
CCc1cccc(C)c1NC(=S)NCc1ccc2[nH]c(C)cc2c1,1,5,1722,7,1570,1709,nt,nt,nt
Cc1ccccc1S(=O)(=O)Nc1nc2ccccc2nc1N1CCOCC1,27*,26*,nt,34*,2102*,nt,43*,37*,28*
Cc1cc(C)[n+](C)n1CC(O)Cn1c2ccccc2c2ccccc21 (stereo not drawn),3,-2,1621,5,1573,1858,nt,nt,nt
CN1c2ccsc2/C(=N/NC(=O)c2c(F)cccc2F)CS1(=O)=O,13,7,nt,0,1571,nt,nt,nt,nt
CCN1CCCC1CNC(=O)CSc1cc(=O)n(C)c2cc(Cl)ccc12 (stereo not drawn),52*,50*,nt,57*,2477*,nt,39*,28*,27*
COc1ccccc1C1CC(c2ccccc2)=NN1C(=S)Nc1ccccc1 (stereo not drawn),37*,43*,2517*,23*,2595*,3073*,70*,51*,44*
SMILES,PPARg SRC2 recr,PPARg SRC1 recr,SRC3 TRFRET art,PPARg SRC-3 ag,TR-FRET SRC-2 ct,SRC1 TRFRET art,PPARg SRC2 ag,PPARg SRC1 ag,PPARg SRC3 ag
Cc1nn(C)c(-c2n[nH]c(=S)n2-c2ccccc2)c1Cl,14,24*,2211*,21,2081*,2273,22,16,18
COC1Cc2ccccc2N(C(=O)N2CCN(CCO)CC2)c2ccccc21 (stereo not drawn),9,19*,nt,1,1731,nt,1,-1,0
O=C(Nc1cccnc1)c1sc(Nc2ccccc2)nc1-c1ccccc1,55*,48*,3330*,42*,2618*,3708*,79*,59*,54*
Cc1cc(C)c(C#N)c(SCc2ccc(F)cc2)n1,6,5,1600,3,1549,1966,nt,nt,nt
O=c1c2c(-c3cccs3)csc2ncn1-c1ccc(Br)cc1,17,4,nt,4,1896,nt,nt,nt,nt
CCOc1cc(C2C(C#N)=C(N)SC(N)=C2C#N)ccc1OCCN1CCOCC1,36*,30*,nt,46*,2438*,nt,-2,0,1
COc1ccc(C(=O)Nc2cccc3c2C(=O)NC3=O)cc1S(=O)(=O)N1CCOCC1,-3,21*,nt,14,1625,nt,-3,-4,-2
CCOc1ccc(N/C=C/C(=O)c2ccc(C)cc2)c([N+](=O)[O-])c1,13,24*,nt,19,1659,nt,3,2,-4
Cc1ccc(C(C)NC(=O)/C(C#N)=C\c2c(C)[nH]c3ccccc23)cc1 (stereo not drawn),10,19*,nt,4,1569,nt,6,17,14
Cc1ccc(-c2nnc(OCC3CCCO3)c3ccccc23)cc1 (stereo not drawn),11,4,1481,7,1796,1749,nt,nt,nt
CCOc1ncccc1C(=O)N1CCN(S(=O)(=O)c2ccc(Br)cc2Cl)CC1,7,8,1480,4,1741,1843,nt,nt,nt
CCOc1ccc(C2C(C#N)=C(N)SC(N)=C2C#N)c(OCC)c1,4,27*,nt,17,1849,nt,7,4,4
Cc1cc2cc(CNC(=O)c3ccc(S(=O)(=O)N4CCOCC4)cc3)ccc2n1C,8,31*,nt,45*,2210*,nt,35*,29*,19
COc1ccc(CCCC(=O)N/N=C/c2ccccc2OC)cc1,-1,3,1586,6,1490,1614,nt,nt,nt
Cn1c(=O)cc(SCC(=O)NCCCN2CCN(c3ccccc3F)CC2)c2ccccc21,92*,90*,nt,125*,4083*,nt,52*,34*,36*
CC1(c2ccc3ccccc3c2)NC(=O)N(CC(=O)Nc2cccc(S(=O)(=O)N3CCOCC3)c2)C1=O (stereo not drawn),13,-1,1898,4,1487,1853,nt,nt,nt
Cc1cc(C)nc(-n2nc(C)cc2NC(=O)CN2CCc3ccccc3C2)n1,-2,-3,nt,-4,1463,nt,nt,nt,nt
CCn1c(SCC(=O)OC2CCCCC2)nnc1-c1ccncc1,29*,3,nt,13,2048*,nt,-2,-3,-2
